# Source: PubChem BioAssay (Tox21)
# Inconclusive results are not listed. Activity calls are given as the source filed them. Calls come from the whole dose curve; as a rule, active = well fitted curve in the direction sought with a large enough effect in the repeat runs; inconclusive = weak or mixed curves; inactive = no such curve, though single readings can be large; an effect the other way counts as inactive or inconclusive.
# Assay: qHTS assay to identify small molecule antagonists of the thyroid receptor (TR) signaling pathway - cell viability counter screen (AID 743064); note: nearly all actives have a fitted effect of over 50% in size
# Conditions: GH3.TRE-Luc viability, CellTiter-Fluor, 24 h; series mostly up to 70.3 µM; activity change, negative = cytotoxic: at the top concentration
# Summary of the method: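 Compounds were tested on GH3.TRE-Luc cells in the presence of T3 at 1 nM final. Following 23.5 h at 37 °C, cell viability was quantified by CellTiter-Fluor.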
# % is set by controls: 0 for no effect and ±100 for the full control effect; potency is the fitted concentration of half-maximal effect.
Structure (SMILES),Potency,"activity change, negative = cytotoxic"
COC(=O)Nc1nc2ccc(C(=O)c3cccs3)cc2[nH]1,266 nM (active),
CC(C)c1nnc2ccc(-c3ocnc3-c3cc(F)ccc3F)cn12,,24.7% (inactive)
C[N+]1(C)CCC(=C(c2ccccc2)c2ccccc2)CC1,,20.9% [at 32.5 µM] (inactive)
CC(=O)[C@H]1CC[C@H]2[C@@H]3C[C@H](C)C4=CC(=O)CC[C@]4(C)[C@H]3[C@@H](O)C[C@]12C,,6.51% [at 32.5 µM] (inactive)
C=CC(=C)CCCC(C)(C)OC(C)=O,,3.22% (inactive)
Fc1c(F)c(F)c(Br)c(F)c1F,,-2.56% (inactive)
Nc1nc(Cl)nc2c1ncn2[C@@H]1O[C@H](CO)[C@@H](O)[C@@H]1F,237 nM (active),
CCOC(=O)[C@@H](C)Oc1ccc(Oc2nc3ccc(Cl)cc3o2)cc1,,-10.9% (inactive)
CN(C)C(=O)Nc1ccc(Oc2ccc(Cl)cc2)cc1,,-18% (inactive)
CCCCC(CC)CNCC(CC)CCCC (stereo not drawn),,-0.199% (inactive)
C[Si]1(C)O[Si](C)(C)O[Si](C)(C)O1,,5.54% (inactive)
Cc1oc(C)c(C(=O)Nc2ccccc2)c1C,,-0.876% (inactive)
COCc1c(C(C)C)nc(C(C)C)c(/C=C/[C@@H](O)C[C@@H](O)CC(=O)O)c1-c1ccc(F)cc1,,-26.5% (inactive)
CCC(C)=O,,2.3% (inactive)
CC1(C)C(=O)N(Br)C(=O)N1Cl,,-10.7% (inactive)
CC1CC(O)CC(C)(C)C1 (stereo not drawn),inactive,
CC1C2CC(CC2C2CCCC(O)C2)C1(C)C (stereo not drawn),,20.6% (inactive)
CCCCCCCCSCCO,,-15.7% (inactive)

# Assay: qHTS assay to identify small molecule antagonists of the thyroid receptor (TR) signaling pathway (AID 743065); note: nearly all actives have a fitted effect of over 55% in size
# Conditions: GH3.TRE-Luc, T3-stimulated luciferase inhibition, 23.5 h; series mostly up to 70.3 µM; activity, negative = inhibition: at the top concentration
# Summary of the method: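 GH3.TRE-Luc rat pituitary cells carrying two TR response elements driving luciferase were plated for 4 h, given compound plus 1 nM T3 (final), and incubated 23.5 h at 37 C. ONE-Glo luminescence measured reporter inhibition; CellTiter-Fluor fluorescence tracked cytotoxicity.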
Structure (SMILES),"activity, negative = inhibition",Potency
NCC1CCCC(CN)C1 (stereo not drawn),14.4% (inactive),
O=C(C(=O)c1ccccc1)c1ccccc1,6.23% (inactive),
C[N+](C)(C)CCOC(N)=O,5.97% (inactive),
c1cnc2c(n1)CCCC2,2.31% (inactive),
Nc1nccs1,,inactive
CCCCCCOC(=O)CCCCCCCC(=O)OCCCCCC,0.0978% (inactive),
COCCOC,16.4% (inactive),
C/C=C(\C)C(=O)OCCC(C)CCC=C(C)C (stereo not drawn),-1.34% (inactive),
CC(=N\O)/C(C)=N/O,7.48% (inactive),
CC(C)CCCCCOC(=O)CCCCC(=O)OCCCCCC(C)C,-8.46% (inactive),
CO[C@H]1O[C@H](CO)[C@@H](O)[C@H](O)[C@H]1O,-5.59% (inactive),
CN1CCN(CCCN2c3ccccc3Sc3ccc(S(=O)(=O)N(C)C)cc32)CC1,,11.4 µM (active)
O=C(CCCCCCCCC#CI)Oc1ccccc1,,13.3 µM (active)
CCCCN(CCCC)CCCOC(=O)c1ccc(N)cc1,1.48% [at 32.5 µM] (inactive),
CC1=CC(=O)CC(C)(C)C1(O)/C=C/C(C)=C\C(=O)O (stereo not drawn),6.62% (inactive),
CCCC(=O)O[C@]1(C(=O)COC(=O)CC)CC[C@H]2[C@@H]3CCC4=CC(=O)CC[C@]4(C)[C@H]3[C@@H](O)C[C@@]21C,-0.026% (inactive),
Cc1ccccc1N1C(=O)c2cc(S(N)(=O)=O)c(Cl)cc2NC1C (stereo not drawn),,inactive
Cc1ccc(Nc2nccc(N(C)c3ccc4c(C)n(C)nc4c3)n2)cc1S(N)(=O)=O,,6.68 µM (active)
Cc1ccc(/C=N/n2c(-c3ccccc3)csc2=S)cc1,,23.7 µM (active)
Cc1cnc(C)c(C)n1,10.1% [at 95 µM] (inactive),

Structure (SMILES),"activity, negative = inhibition",Potency
CC(C)(C)C(=O)O,14.2% [at 95 µM] (inactive),
CCCCC(=O)O[C@]1(C(=O)CO)CC[C@H]2[C@@H]3CCC4=CC(=O)CC[C@]4(C)[C@H]3[C@@H](O)C[C@@]21C,0.0423% (inactive),
COC(=O)Nc1nc2ccc(C(=O)c3cccs3)cc2[nH]1,,0.237 µM (active)
CC(C)c1nnc2ccc(-c3ocnc3-c3cc(F)ccc3F)cn12,0.0356% (inactive),
C[N+]1(C)CCC(=C(c2ccccc2)c2ccccc2)CC1,9.28% [at 32.5 µM] (inactive),
CC(=O)[C@H]1CC[C@H]2[C@@H]3C[C@H](C)C4=CC(=O)CC[C@]4(C)[C@H]3[C@@H](O)C[C@]12C,-21.9% [at 32.5 µM] (inactive),
C=CC(=C)CCCC(C)(C)OC(C)=O,-1.51% (inactive),
Fc1c(F)c(F)c(Br)c(F)c1F,1.37% (inactive),
Nc1nc(Cl)nc2c1ncn2[C@@H]1O[C@H](CO)[C@@H](O)[C@@H]1F,,0.133 µM (active)
CCOC(=O)[C@@H](C)Oc1ccc(Oc2nc3ccc(Cl)cc3o2)cc1,-17.1% (inactive),
CN(C)C(=O)Nc1ccc(Oc2ccc(Cl)cc2)cc1,,54.5 µM (active)
CCCCC(CC)CNCC(CC)CCCC (stereo not drawn),8.39% (inactive),
C[Si]1(C)O[Si](C)(C)O[Si](C)(C)O1,0.861% (inactive),
Cc1oc(C)c(C(=O)Nc2ccccc2)c1C,,24.3 µM (active)
COCc1c(C(C)C)nc(C(C)C)c(/C=C/[C@@H](O)C[C@@H](O)CC(=O)O)c1-c1ccc(F)cc1,,11.9 µM (active)
CCC(C)=O,3.41% (inactive),
CC1(C)C(=O)N(Br)C(=O)N1Cl,-0.0078% (inactive),
CC1CC(O)CC(C)(C)C1 (stereo not drawn),,inactive
CC1C2CC(CC2C2CCCC(O)C2)C1(C)C (stereo not drawn),24.2% (inactive),
CCCCCCCCSCCO,-22.8% (inactive),
